# Measurements taken from PubChem BioAssay (EPA / NIEHS).
# Results filed as inconclusive are left out. Activity calls are given as the source filed them. Rule for the calls, unless noted: active = hit-call score of the fitted dose curve at least 0.9, where 1 is the maximum; inactive = score below 0.9.
# System: Thyroperoxidase (TPO), gene 54314
# Test: CCTE_Simmons_AUR_rTPO: CCTE's Amplex UltraRed Assay for Thyroperoxidase (TPO) Inhibition, Simmons Lab (AID 2283662; active = hit-call score of the fitted dose curve at least 0.9, where 1 is the maximum;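 for AC50: potency for loss of signal meaning inhibition of peroxidase activity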)
# Summary of the method: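 Rat thyroid microsomal TPO + 25 uM AUR in 200 mM K phosphate; cpd 5 nM–87.5 uM [final], 8 conc, 0.5% DMSO; 300 uM H2O2 starts rxn; 37C dark 30 min; endpoint FI 544/590 nm; n=3.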
Compound,AC50,outcome
CCCCCCc1ccc(N)cc1,0.0476 µM (active),–
C[C@]12CC[C@@H]3c4ccc(O)cc4CC[C@H]3[C@@H]1C[C@@H](O)[C@@H]2O,11.9 µM (active),–
COc1cc([N+](=O)[O-])ccc1N,–,inactive

# System: not listed separately
# Test: CCTE_Simmons_CellTiterGLO_HEK293T: Viability Assessment in CCTE's Assays for Thyroperoxidase (TPO) Inhibition, Simmons Lab (AID 2283665; active = hit-call score of the fitted dose curve at least 0.9, where 1 is the maximum;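 for AC50: cells exposed to compound for 24 h before readout; actives reduce ATP signal below DMSO vehicle meaning cytotoxicity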)
# Summary of the method: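 HEK293T cells in DMEM with 1% FBS were dosed with 8 concentrations (5 nM–87.5 uM final, 0.5% DMSO) for 24 hr at 37C; ATP content was read by CellTiter-Glo luminescence, loss-of-signal versus DMSO, three biological replicates.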
Compound,AC50,outcome
CCCCCCc1ccc(N)cc1,11.3 µM (active),–
C[C@]12CC[C@@H]3c4ccc(O)cc4CC[C@H]3[C@@H]1C[C@@H](O)[C@@H]2O,–,inactive
COc1cc([N+](=O)[O-])ccc1N,19.1 µM (active),–

# System: not listed separately
# Test: STM_H9_OrnCyssISnorm_ratio: Stemina devTOX quickPredict H9 human embryonic stem cell (hESC)-based Assay for Ornithine (ORN):Cystine (CYSS) Ratio (AID 2283714; active = hit-call score of the fitted dose curve at least 0.9, where 1 is the maximum)
# Summary of the method: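 Undifferentiated H9 hESCs exposed 72 h, media and compound replaced every 24 h; final 24-h conditioned media deproteinized and analysed by UPLC-HRMS against C13 spike-ins. Value is the internal-standard-normalized ORN/CYSS ratio versus 0.1% DMSO.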
Compound,AC50,outcome
CC(C)(C)c1ccc(O)c(O)c1,76.2 µM (active),–
C=Cc1ccc(O)c(OC)c1,81 µM (active),–
CC1=CC(=O)c2ccccc2C1=O,11.8 µM (active),–
Cn1sccc1=O,10.8 µM (active),–
Oc1c(Cl)cc(Cl)cc1Sc1cc(Cl)cc(Cl)c1O,–,inactive

# Read-out: not listed separately
# Test: CEETOX_H295R_MTT_cell_viability: Viability Assessment in the CeeTox HT-H295R MTT Assay (AID 2283718);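 for AC50: curve fitted both ways so AC50 may mark viability loss or gain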
# Summary of the method: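 Human H295R adrenal cells, prestimulated 48 h with 10 uM forskolin, were exposed 48 h to chemicals in 0.1% DMSO. Viability was measured in the same wells by MTT (0.5 mg/ml, 4 h, 37 C), absorbance 570/650 nm, as percent of controls.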
Compound,outcome,AC50
CC(C)(C)c1ccc(O)c(O)c1,inactive,–
CC(C)CCOCCC(C)C,inactive,–
Oc1cc2ccccc2cc1O,inactive,–
C/C=C/C(=O)C1=C(C)CCCC1(C)C,inactive,–
c1cc[nH]c1,inactive,–
CC(C)(c1ccc(Oc2ccc(N)cc2)cc1)c1ccc(Oc2ccc(N)cc2)cc1,inactive,–
CCCCCC(C)OC(=O)COc1ccc(Cl)c2cccnc12 (stereo not given),inactive,–
Clc1ccc(Nc2nnc(Cc3ccncc3)c3ccccc23)cc1,inactive,–
COc1cccc(O)c1,inactive,–
C[C@]12CC[C@@H]3c4ccc(O)cc4CC[C@H]3[C@@H]1C[C@@H](O)[C@@H]2O,–,91.7 µM (active)
Cc1cccc2c1ccc1ccccc12,inactive,–
COc1cc([N+](=O)[O-])ccc1N,inactive,–
O=C(NCc1ncc(C(F)(F)F)cc1Cl)c1c(Cl)cccc1Cl,inactive,–
CCCCCc1ccc(O)cc1,inactive,–
